Results reported in PubChem BioAssay AID624255 (Broad Institute, 2012).
Where “and” joins values, the source holds several entries; their conditions need not be identical. Identical values can stand only once. About 4,600 (6%) of roughly 77,000 compounds were called active. Not shown: some 1% with an inconclusive outcome.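 The calls were made as follows: active = mean inhibition above about 93%, with at least 55% of replicates each passing it (limit read from the data, passing the limit was not always enough); inconclusive = only one of those two conditions holds; inactive = neither condition holds.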 The full list was thinned out, with actives kept by preference.

Test: growth inhibition of T. cruzi in host fibroblasts – cell-based, beta-gal Tulahuen parasites, NIH3T3 host, luminescence, primary screen (AID 624255)
Conditions: T. cruzi beta-gal in NIH3T3, GalScreen luminescence, 90 h; at 8.34 µM; active compounds read high

SMILES	inhibition
O=C(Nc1cccc(Cl)c1)N1C[C@@H]2[C@H](c3ccccc31)[C@H](CO)N2C(=O)C1CC1	45% (inactive)
CC(C)C#Cc1ccc2c(c1)O[C@@H](CN(C)Cc1ccncc1)[C@@H](C)CN([C@@H](C)CO)S2(=O)=O	122% (active)
CNC[C@H]1OCCCC[C@@H](C)Oc2ccc(NS(C)(=O)=O)cc2C(=O)N([C@@H](C)CO)C[C@H]1C	61.9% (inactive)
O=C(c1ccncc1)N1CCCCN2[C@H](CO)[C@@H](c3ccc(C#Cc4ccccn4)cc3)[C@H]2C1	91.2% (inactive)
CCc1cnc(N2[C@H](C#N)[C@H](c3ccc(C4=CCCC4)cc3)[C@@H]2CO)s1	101% (active)
COc1ccccc1CNC(=O)C[C@@H]1CC[C@H](NC(=O)CN(C)C)[C@@H](CO)O1	18.4% (inactive)
OC[C@@H]1[C@H](c2ccc(C#CC3CC3)cc2)[C@@H]2CN(CCC(F)(F)F)CCCCN12	99.5% (active)
CC(C)NC(=O)Nc1ccc2c(c1)C(=O)N(C)[C@H]1CC[C@H](CC(=O)NCC3CCCCC3)O[C@@H]1CO2	22.4% (inactive)
CCS(=O)(=O)Nc1ccc2c(c1)C(=O)N(C)[C@@H]1CC[C@H](CC(=O)N[C@H]3CCN(Cc4ccccc4)C3)O[C@@H]1CO2	46.2% (inactive)
O=C(C[C@@H]1CC[C@H](NC(=O)Cc2ccccn2)[C@H](CO)O1)NCCc1ccncc1	-62.5% (inactive)
CC(C)C#Cc1cnc2c(c1)C(=O)N([C@@H](C)CO)C[C@@H](C)[C@H](CN(C)C(=O)CCN1CCCCC1)O2	15% (inactive)
C[C@@H]1CN([C@H](C)CO)C(=O)c2cc(NC(=O)Nc3ccc(F)cc3)ccc2O[C@@H](C)CCCCO[C@@H]1CN(C)CC1CCCCC1	115% (active)
C[C@@H](O)C#Cc1ccc([C@H]2[C@@H](CO)N3CCCCN(S(=O)(=O)c4ccccc4)C[C@@H]23)cc1	59.2% (inactive)
COc1ccccc1S(=O)(=O)N[C@@H]1CC[C@H](CC(=O)N2CCOCC2)O[C@@H]1CO	16.9% (inactive)
CC(=O)N1C[C@@H]2[C@H](c3ccccc31)[C@H](CO)N2C(=O)Nc1ccc(F)cc1	-6.85% (inactive)
C[C@@H]1CN([C@H](C)CO)S(=O)(=O)c2ccc(C#CC3CCCCC3)cc2O[C@H]1CN(C)C(=O)Cc1ccncc1	92.8% (inactive) and 91.8% (inactive)
C[C@H]1CN([C@@H](C)CO)C(=O)c2cc(NC(=O)Nc3ccc4c(c3)OCO4)ccc2O[C@@H]1CN(C)Cc1ccc(Oc2ccccc2)cc1	119% (active)
CC(C)NC(=O)Nc1ccc2c(c1)CC(=O)N([C@@H](C)CO)C[C@@H](C)[C@H](CN(C)CC1CC1)O2	14.2% (inactive)
O=C(N[C@H]1C=C[C@@H](CC(=O)N2CCN(c3ccccc3)CC2)O[C@@H]1CO)c1ccncc1	-7% (inactive)
COc1ccc(CN(C)C[C@H]2OCCCC[C@H](C)Oc3ccc(NC(=O)Nc4ccc5c(c4)OCO5)cc3C(=O)N([C@H](C)CO)C[C@@H]2C)cc1	98.7% (active)
Cc1ccc(S(=O)(=O)N(C)C[C@@H]2Oc3ncc(-c4cc5ccccc5o4)cc3C(=O)N([C@H](C)CO)C[C@@H]2C)cc1	117% (active)
COc1cccc(CNC(=O)C[C@H]2CC[C@@H](NC(C)=O)[C@@H](CO)O2)c1	-45.2% (inactive)

SMILES	inhibition
CC(=O)N(C)C[C@H]1Oc2cc(C#CCN(C)C)ccc2S(=O)(=O)N([C@H](C)CO)C[C@H]1C	56.9% (inactive)
CCC(=O)NC[C@H]1[C@@H](c2ccc(C3=CCCC3)cc2)[C@@H](CO)N1C(=O)C1CC1	21.5% (inactive)
C[C@@H]1CN([C@H](C)CO)C(=O)c2cc(-c3ccccc3)cnc2O[C@H]1CN(C)C(=O)Nc1ccccc1	-81.2% (inactive)
O=C(Nc1cc(Cl)cc(Cl)c1)N[C@@H]1CC[C@H](CCNS(=O)(=O)c2cccc(F)c2)O[C@H]1CO	17.2% (inactive)
CCCN(C)C[C@H]1Oc2cc(C#CC3CCCC3)ccc2S(=O)(=O)N([C@H](C)CO)C[C@@H]1C	98.6% (active)
C[C@H]1CN([C@@H](C)CO)C(=O)Cc2cc(NS(=O)(=O)c3ccccc3)ccc2O[C@@H]1CN(C)Cc1ccc(C(=O)Nc2ccccc2N)cc1	21.9% (inactive)
C[C@H](CO)N1C[C@H](C)[C@H](CN(C)CC2CC2)OCCCC[C@H](C)Oc2ccc(NS(=O)(=O)c3cccs3)cc2C1=O	38% (inactive)
CN1c2ccc(-c3cccc(C#N)c3)cc2[C@H]2[C@H](CCN2S(=O)(=O)c2cccc(F)c2)[C@@H]1CO	41.7% (inactive)
C[C@H](O)C#Cc1ccc2c(c1)O[C@@H](CN(C)C(=O)C1CC1)[C@H](C)CN([C@H](C)CO)S2(=O)=O	-20.8% (inactive)
COCC#Cc1ccc([C@@H]2[C@@H](CO)N3CCCCN(C(=O)NC4CCCC4)C[C@H]23)cc1	69.2% (inactive)
CC(C)(O)C#Cc1ccc([C@@H]2[C@H](CO)N3CCCCN(C(=O)c4cccc(F)c4)C[C@@H]23)cc1	112% (active)
COCC(=O)Nc1ccc2c(c1)C(=O)N(C)[C@H]1CC[C@H](CC(=O)Nc3ccccc3)O[C@H]1CO2	43.2% (inactive)
CN1CCN(C(=O)C[C@@H]2C[C@@H]3c4cc(NC(=O)c5ccc6c(c5)OCO6)ccc4O[C@@H]3[C@H](CO)O2)CC1	8.43% (inactive)
C[C@@H]1CN([C@@H](C)CO)C(=O)c2cc(C#CCN(C)C)cnc2O[C@H]1CN(C)S(=O)(=O)c1cn(C)cn1	-8.13% (inactive)
Cc1ccc(S(=O)(=O)Nc2ccc3c(c2)C(=O)N([C@H](C)CO)C[C@H](C)[C@@H](CN(C)Cc2ccccc2)OCCCC[C@H](C)O3)cc1	38.8% (inactive)
COCC(=O)Nc1ccc2c(c1)C(=O)N(C)C[C@H](OC)[C@@H](C)CN(C(=O)Cc1cccnc1)[C@@H](C)CO2	-9.25% (inactive)
COc1ccc(S(=O)(=O)Nc2ccc3c(c2)C(=O)N([C@@H](C)CO)C[C@H](C)[C@H](CN(C)Cc2ccc(C(=O)O)cc2)O3)cc1	-6.07% (inactive)
C[C@@H]1CCCCO[C@H](CN(C)S(=O)(=O)c2ccccc2)[C@@H](C)CN([C@@H](C)CO)C(=O)c2cc(NS(=O)(=O)c3ccccc3)ccc2O1	78.8% (inactive)
CCN1[C@@H]2c3ccc(C4=CCCC4)c(=O)n3C[C@@H]2[C@@H](CO)[C@@H]1C(=O)NCc1ccccn1	26.1% (inactive)
O=C(c1ccccc1)N1CC[C@H]2[C@H](CO)Nc3ccc(-c4ccc(F)cc4)cc3[C@H]21	59.1% (inactive)
COc1cccc(S(=O)(=O)Nc2ccc3c(c2)[C@H]2C[C@H](CC(=O)NCc4ccc(Cl)cc4)O[C@H](CO)[C@H]2O3)c1	159% (active)
COc1ccc(NC(=O)N(C)C[C@@H]2OCCCC[C@@H](C)Oc3ccc(NS(=O)(=O)c4cn(C)cn4)cc3C(=O)N([C@@H](C)CO)C[C@H]2C)cc1	18.4% (inactive)

SMILES	inhibition
CCC(=O)N(C)C[C@H]1Oc2cc(C#CC3CC3)ccc2S(=O)(=O)N([C@H](C)CO)C[C@H]1C	-39.9% (inactive)
COc1cccc(-c2ccc([C@H]3[C@H](CO)N4CCCCN(S(=O)(=O)c5cccs5)C[C@@H]34)cc2)c1	91.7% (inactive)
COc1ccc(-c2ccc3c(c2)[C@@H]2[C@@H](CCN2C(=O)Cc2ccccn2)[C@H](CO)N3C)cc1	90.9% (active)
CCNC(=O)C[C@H]1CC[C@@H]2[C@H](COC[C@H](O)CN2S(=O)(=O)c2ccc(Oc3ccccc3)cc2)O1	2.89% (inactive)
OC[C@H]1[C@@H](c2ccc(/C=C/c3ccccc3)cc2)[C@H]2CN(Cc3cccnc3)CCCCN21	23.4% (inactive)
C[C@@H]1CN([C@@H](C)CO)S(=O)(=O)c2ccc(C#Cc3ccccc3)cc2O[C@@H]1CN(C)C(=O)Nc1ccccc1	113% (active)
COC(=O)C[C@@H]1C[C@H]2c3cc(NC(=O)Nc4ccc(F)cc4)ccc3O[C@H]2[C@@H](CO)O1	-1.42% (inactive)
CO[C@@H]1CN(C)C(=O)c2ccc(NC(=O)Nc3ccccc3)cc2OC[C@@H](C)N(C(=O)CN(C)C)C[C@H]1C	-44.4% (inactive)
CC(C)NC(=O)Nc1ccc2c(c1)C(=O)N(C)[C@@H]1CC[C@H](CC(=O)NCC3CCCCC3)O[C@@H]1CO2	-5.5% (inactive)
C[C@@H]1CCCCO[C@@H](CN(C)S(C)(=O)=O)[C@@H](C)CN([C@@H](C)CO)C(=O)c2cc(NS(=O)(=O)c3ccc(Cl)cc3)ccc2O1	46.7% (inactive)
CC(=O)N(C)C[C@@H]1[C@@H](c2ccc(-c3ccccc3F)cc2)[C@@H](CO)N1C(C)=O	113% (active)
C[C@@H]1CCCCO[C@H](CN(C)C(=O)NC2CCCCC2)[C@H](C)CN([C@H](C)CO)C(=O)c2cc(NC(=O)Nc3ccc(F)cc3)ccc2O1	110% (active)
COc1cccc(C#Cc2cnc3c(c2)C(=O)N([C@@H](C)CO)C[C@H](C)[C@@H](CN(C)C(C)=O)O3)c1	-12.9% (inactive)
Cc1noc(C)c1S(=O)(=O)N(C)C[C@@H]1Oc2ccc(NC(=O)Cn3cnnn3)cc2CC(=O)N([C@@H](C)CO)C[C@@H]1C	-16.4% (inactive)
CCN1[C@@H]2Cn3c(ccc(-c4cccnc4)c3=O)[C@H]1[C@@H](C(=O)NC1CCCCC1)[C@@H]2CO	-16.4% (inactive)
C[C@@H]1CCCCO[C@H](CN(C)S(=O)(=O)c2ccc(Cl)cc2)[C@@H](C)CN([C@H](C)CO)C(=O)c2cc(NC(=O)Nc3ccc4c(c3)OCO4)ccc2O1	82.9% (inactive)
COc1ccccc1-c1cn(CC[C@H]2CC[C@H](NC(=O)C3CCOCC3)[C@@H](CO)O2)nn1	7.67% (inactive)
C[C@@H]1CN([C@H](C)CO)C(=O)c2cc(NC(=O)Nc3ccccc3)ccc2O[C@@H](C)CCCCO[C@H]1CN(C)Cc1ccc(C(F)(F)F)cc1	73.3% (inactive)
C[C@H](CO)N1C[C@H](C)[C@H](CN(C)Cc2ccncc2)Oc2cc(-c3ccncc3)ccc2S1(=O)=O	111% (active)
CCC(=O)N1C[C@H](C)[C@H](OC)CN(C)C(=O)c2ccc(NC(=O)Nc3cccc(F)c3)cc2OC[C@@H]1C	24.9% (inactive)
CC(=O)NC[C@H]1[C@H](c2ccc(C3=CCCCC3)cc2)[C@@H](CO)N1C(=O)NC(C)C	21.7% (inactive)
